Screening results: PubChem BioAssay, National Center for Advancing Translational Sciences (NCATS)
The list is not random: actives were taken first. Their share in the collection is about 13%.
Pf growth 48h – P. falciparum growth inhibition at 48 hours (one generation). P. falciparum luciferase growth in erythrocytes, 48 h. hit rate 5.9% among 310,000. Potency, µM (doses to about 28.7 µM), hits mostly inhibitors
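Parasite viability was followed by luminescence of a genomically integrated firefly luciferase. Cultures held 0.1% parasitemia at 2% hematocrit (final), incubated under 5% CO2 at 37 C.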
Pf growth 96h – inhibits malaria parasite growth, 96 h. P. falciparum luciferase reporter growth, 96 h. hit rate 6.9% among 320,000. Potency, µM (doses to about 28.7 µM), most hits filed as inhibitors. AID 504834
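Two-generation exposure (96 h) targets delayed-death phenotype. Reporter parasites carrying integrated firefly luciferase, in red cells at 2% hematocrit and 0.05% parasitemia final, kept at 37 C, 5% CO2; luminescence loss indicates inhibition.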
HCV inhibitor – blocks hepatitis C virus | Huh7.5.1 HCVcc-Cre infection, luciferase reporter, 44 h | hit rate 3.4% among 340,000 | AID 651820 | Potency, µM (titrated, usually from 41.8 µM), most hits filed as inhibitors
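1,000 cells/well; 4 h culture; + compound; + HCVcc-Cre (~0.5 moi); 44 h; luciferase substrate, RT 15 min; read 15 sec.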
HCMV inh – blocks human cytomegalovirus replication; HFF cells, HCMV-luciferase reporter, 72 h; stronger effect = lower value; activity change, negative = inhibition, % at 57.5 µM; hit rate 4.5% among 410,000; AID 1259415; in the data active = activity change below about -60%; inconclusive = no clear call, values can overlap the other calls; inactive = above about -39%
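Human foreskin fibroblasts infected with luciferase-reporter HCMV at MOI 1 PFU/cell, compounds at two doses. Luciferase measured 72 h post infection; normalized to buffer-only basal and Salinomycin (10uM) controls.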
Of the large screens only hits and unclear results are named; the others gave an inactive call; ! = not active in a repeat. Unless noted, calls come from the whole dose curve; as a rule, active = well fitted inhibition curve with a large enough effect; inconclusive = small, poorly fitted or top-dose-only effect, or another doubt; inactive = no such curve, though single readings can be large or run the other way.

COc1ccc(-c2cc(C)no2)cc1S(=O)(=O)Nc1c(C)cc(C)cc1C	none (no result: Pf growth 48h, Pf growth 96h, HCV inhibitor)
COc1ccccc1CNC(=O)c1nn(C)c2c1CS(=O)(=O)c1ccccc1-2	HCMV inh active
CCOC(=O)c1c(N)c(C#N)cn1-c1ccccc1	none (no result: Pf growth 96h)
COc1cc2c(cc1OC)-c1cc(Nc3ccc(N(C)C)cc3)nc(=O)n1CC2	Pf growth 48h inconclusive, Pf growth 96h inconclusive, HCMV inh inconclusive
CC1CCc2cc(F)ccc2N1C(=O)CSc1nnc2c(n1)[nH]c1ccccc12 (centres undefined)	Pf growth 48h 1.47µM, Pf growth 96h inconclusive, HCV inhibitor inconclusive, HCMV inh -75.6
CN1c2ccccc2-c2nc3ccccc3n2C1c1cccs1 (centres undefined)	Pf growth 48h 8.28µM, Pf growth 96h 1.65µM, HCV inhibitor inconclusive
CCOc1ccc2oc(=O)cc(CN3CCN(c4ccc(Cl)cc4)CC3)c2c1	none (no result: Pf growth 48h, Pf growth 96h, HCV inhibitor)
COc1cccc(CN2CCC(C(=O)N3CCN(c4ccccc4F)CC3)CC2)c1	Pf growth 96h inconclusive
COc1ccc(-c2cnnn2-c2ccc(NC(=O)c3c(F)cccc3F)cc2)cc1	none (no result: Pf growth 48h, Pf growth 96h, HCV inhibitor)
CCCCCN1C=CC(=C2C(=O)c3ccccc3C2=O)C=C1	HCMV inh -90.4
COc1ccccc1NS(=O)(=O)c1cccc(NC(=O)c2nn(C)c(=O)c3ccccc23)c1	Pf growth 48h inconclusive, Pf growth 96h 10µM, HCV inhibitor inconclusive
Cc1ccc(S(=O)(=O)N2CCCCC2C(=O)Nc2ccc(N(C)C)cc2)cc1 (centres undefined)	HCV inhibitor inconclusive (no result: Pf growth 48h, Pf growth 96h)
Cc1cn([C@H]2C[C@H](N=[N+]=[N-])[C@H](CO)O2)c(=O)[nH]c1=O	none (no result: HCV inhibitor, HCMV inh)
Cc1ccc(Cl)cc1NC(=O)CN(C)S(=O)(=O)c1ccc2c(c1)n(C)c(=O)c(=O)n2C	none (no result: Pf growth 48h, Pf growth 96h, HCV inhibitor)
O=C(Nc1cccc(Cl)c1)N1CCCCCC1	Pf growth 96h inconclusive
CCOC(=O)C1CCCN(S(=O)(=O)c2ccc3c4c(cccc24)C(=O)N3CC)C1 (centres undefined)	Pf growth 48h 10.4µM, Pf growth 96h inconclusive, HCV inhibitor inconclusive
CC1CC(C)CN(CCCNC(=O)c2c(O)nc3ccccn3c2=O)C1 (centres undefined)	Pf growth 48h 4.15µM, Pf growth 96h inconclusive
Cc1ccc(/C=C/c2onc(C)c2S(=O)(=O)N2CCC(C(=O)N3CC(C)Oc4ccccc43)CC2)cc1 (centres undefined)	none (no result: Pf growth 48h, Pf growth 96h, HCV inhibitor)
Cc1cc(Nc2ccc(Cl)cc2)n2ncnc2n1	Pf growth 48h inconclusive
O=C(CN(C1CCCCC1)S(=O)(=O)c1ccccc1)NCc1ccco1	Pf growth 96h 4.65µM
O=C(Nc1ccc(F)c(F)c1)c1ccc(F)c(S(=O)(=O)N2CCC3(CC2)OCCO3)c1	Pf growth 48h inconclusive, Pf growth 96h 10µM, HCV inhibitor 13µM, HCMV inh -82!
O=C(NCc1ccccc1)C1CCCN(S(=O)(=O)c2ccc(Br)cc2)C1 (centres undefined)	Pf growth 96h 0.294µM
CC(C)c1ccc(S(=O)(=O)NCc2ccc3c(c2)OCO3)cc1	Pf growth 96h 10.4µM
O=C(O)Cn1cc(C(=S)N2CCCCC2)c2ccccc21	Pf growth 96h 8.28µM
COc1cccc(NC(=O)c2ccc(CNS(=O)(=O)c3ccc4c(c3)C(C)(C)C(=O)N4C)cc2)c1	none (no result: Pf growth 48h, Pf growth 96h, HCV inhibitor)
COc1ccc(C(=O)N/N=C(\Cc2ncc[nH]2)c2ccccc2)cc1	Pf growth 48h 3.29µM, Pf growth 96h inconclusive
Cc1ccc(NC(=O)CN2C(=O)CCn3nc(-c4cccn4C)cc32)c(Cl)c1	none (no result: Pf growth 48h, Pf growth 96h, HCV inhibitor)
Cc1ccc(N2C(=O)CCSC23C(=O)N(Cc2ccccc2)c2ccccc23)cc1 (centres undefined)	none (no result: Pf growth 48h, Pf growth 96h, HCV inhibitor)
COc1ccc(CNC(=O)C[C@H]2C[C@H](C(=O)N3CCCCC3)[C@@]3(C)c4[nH]c5ccc(Cl)cc5c4CCN3C2=O)cc1OC	HCV inhibitor 14.1µM (no result: Pf growth 48h, Pf growth 96h)
CCOC(=O)c1ccc(Oc2nc(SC)nc(N(C)C)n2)cc1	Pf growth 48h inconclusive, HCV inhibitor inconclusive
COc1ccc(C(=O)/C=C2\NCCc3cc(OC)c(OC)cc32)cc1OC	Pf growth 48h 10µM, Pf growth 96h 13µM, HCV inhibitor inconclusive
COc1cccc(CNC(=O)CSc2nnc3c(n2)[nH]c2ccccc23)c1	HCV inhibitor 10µM
CCOC(=O)Cc1csc(NC(=S)NC(=O)CC(C)C)n1	HCV inhibitor inconclusive
Cc1ccc(C(=O)N/N=C/c2cc(C)n(-c3ccc(Br)cc3)c2C)cc1[N+](=O)[O-]	HCV inhibitor 20µM
O=C(CSc1nnc(-c2ccccc2)c(-c2ccccc2)n1)NCc1ccco1	Pf growth 48h 10.4µM, HCV inhibitor inconclusive
Cc1nc(Nc2ccccc2)sc1C(=O)Nc1ccccc1	Pf growth 48h inconclusive, Pf growth 96h inconclusive, HCV inhibitor inconclusive
COc1cc(OC)cc(-c2cc3c(Nc4cccc(S(C)(=O)=O)c4)nccc3n2C)c1	none (no result: Pf growth 48h, Pf growth 96h, HCV inhibitor)
CC(C)(C)OC(=O)NCc1ccc(NC(=O)c2nc[nH]c2C(=O)NCCNC(=O)c2[nH]cnc2C(=O)Nc2ccc(CNC(=O)OC(C)(C)C)cc2)cc1	none (no result: Pf growth 48h, Pf growth 96h, HCMV inh)
Cc1ncc(C(O)c2ccc(N(C)C)cc2)n1Cc1ccccc1 (centres undefined)	none (no result: Pf growth 48h, Pf growth 96h, HCV inhibitor)
O=C(COc1ccc(/C=N/NC(=O)c2ccccc2O)cc1)Nc1ccc([N+](=O)[O-])cc1	Pf growth 96h 11.7µM, HCV inhibitor inconclusive
COc1ccc(OC)c(-c2csc(N(CC3CCCO3)C(=O)Cc3ccccc3)n2)c1 (centres undefined)	Pf growth 48h inconclusive, Pf growth 96h 1.9µM, HCMV inh inconclusive
OCCNc1nc(N2CCCCC2)nc2ccccc12	Pf growth 48h inconclusive
O=C1C2C3C=CC(C3)C2C(=O)N1c1ccc(N2CCN(c3ccccn3)CC2)c([N+](=O)[O-])c1 (centres undefined)	Pf growth 96h inconclusive, HCV inhibitor 10µM, HCMV inh -66.0
COc1cccc(-c2nn(-c3ccccc3)cc2CNC(C)Cn2cncn2)c1 (centres undefined)	Pf growth 96h 10.4µM
Cc1ccc(C)c(SCC(=O)OC/C(O)=C(\C#N)c2nc3ccccc3[nH]2)c1	Pf growth 48h inconclusive, Pf growth 96h inconclusive, HCMV inh -101.7
c1ccc(-c2ccccc2OCCCCN2CCCCC2)cc1	Pf growth 48h 10µM, HCV inhibitor inconclusive, HCMV inh inconclusive
CC1CC(C)(C)NCc2ccccc21 (centres undefined)	Pf growth 96h 9.28µM
CCN1CCOC(=O)C1CC(=O)Nc1cc(C)ccc1OC (centres undefined)	none (no result: Pf growth 48h, Pf growth 96h, HCV inhibitor)
CCc1ccc(OCC2c3cc(OC)c(OC)cc3CCN2C(=S)NCCOC)cc1 (centres undefined)	Pf growth 48h inconclusive, Pf growth 96h 10.4µM, HCV inhibitor inconclusive
CCOC(=O)c1cc(-c2ccccc2)sc1NC(=O)C(C)OC(=O)c1ccncc1 (centres undefined)	HCMV inh inconclusive
CC(C)C[C@H](NC(=O)c1nc[nH]c1C(=O)NCc1ccccc1)C(=O)OCc1ccccc1	Pf growth 48h inconclusive
CC1=CC(=Nc2c(C)n(C)n(-c3ccccc3)c2=O)C=C(C)C1=O	Pf growth 96h inconclusive, HCMV inh -75
COC(=O)C1=CN(c2ccc(OC)cc2OC)C(N)=C(C#N)C1c1ccccc1F (centres undefined)	none (no result: Pf growth 48h, Pf growth 96h, HCV inhibitor)
CC(Oc1cccc(Br)c1)C(=O)NNC(=O)c1ccccn1 (centres undefined)	HCV inhibitor 5µM (no result: Pf growth 48h, Pf growth 96h, HCMV inh)
CCN(CC)S(=O)(=O)c1cc(NC(=O)c2ccc(Br)s2)ccc1C	Pf growth 48h inconclusive, Pf growth 96h 15µM, HCV inhibitor 10µM, HCMV inh -83
CN(C(=S)NC(=O)Cc1ccccc1)c1ccccc1	HCMV inh -67
